In PubChem BioAssay AID651813 (National Center for Advancing Translational Sciences (NCATS), 2012):
The campaign covered roughly 2,100 compounds. About 1,100 (52%) were called active. About 27% were inconclusive and are not listed. So high a share suggests a set chosen from earlier hits. Some of the results follow. A number with no mark means an inactive call. Calls come from the whole dose curve; as a rule, active = well fitted inhibition curve with a large enough effect; inconclusive = small, poorly fitted or top-dose-only effect; inactive = no such curve, though single readings can be large or run the other way.
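Note: hits raise yellow fluorescence by blocking Vif-driven A3G-eYFP degradation; nearly all actives have a fitted effect of over 70% in size.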
Potency is the fitted concentration of half-maximal effect.
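Throughout, for max response: max response given as percent of control signal.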

Each compound was assayed against DNA dC->dU-editing enzyme APOBEC-3G (Homo sapiens) (UniProt Q9HC16) (assay: qHTS for inhibitors of Vif-A3G interactions: Cherry picks counterscreen). Details: HeLa A3G-eYFP + Vif (tagged APOBEC3G with the HIV-1 protein that degrades it), eYFP fluorescence, 24 h.
DNA dC->dU-editing enzyme APOBEC-3G (Homo sapiens), sequence (Q9HC16 whole entry, looked up): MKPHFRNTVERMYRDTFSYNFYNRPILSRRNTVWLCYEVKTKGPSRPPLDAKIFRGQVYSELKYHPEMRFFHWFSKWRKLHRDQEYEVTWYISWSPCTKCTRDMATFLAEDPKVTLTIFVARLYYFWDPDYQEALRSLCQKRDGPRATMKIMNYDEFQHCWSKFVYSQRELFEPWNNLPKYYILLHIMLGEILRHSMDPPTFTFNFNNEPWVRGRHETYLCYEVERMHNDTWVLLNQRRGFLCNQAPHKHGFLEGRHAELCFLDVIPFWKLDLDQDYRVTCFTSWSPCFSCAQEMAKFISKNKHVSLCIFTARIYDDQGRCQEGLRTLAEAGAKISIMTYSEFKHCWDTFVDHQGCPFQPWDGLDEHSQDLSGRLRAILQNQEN
In short: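 Readout is eYFP fluorescence (488 nm excitation, 500-530 nm emission) measured on Acumen Explorer after 24 h compound exposure, several concentrations, at 37 deg C. Cells: HeLa stably co-expressing Vif and C-terminally eYFP-tagged A3G; MG132 positive control.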
For `CCN(CC)C(=O)c1ccc(/C=C/c2c[nH]c3ccccc23)[n+](C)c1`, the Potency was 20.6 µM (active).
With `O=c1c2ccccc2sc2ccc(NCCCN3CCOCC3)cc12` the Potency was 23.1 µM (active).
With `CC(NC(=O)c1ccc(Nc2nc3ccccc3n3nnnc23)cc1)c1ccccc1` (centres undefined) the Potency was 20.6 µM (active).
`CC(=O)N1CCc2nc3sc(C(=O)c4ccc(F)cc4)c(N)c3c(C(F)(F)F)c2C1` was tested, and the Potency was 18.4 µM (active).
In the case of `CCCN1C(=O)/C(=C/C=C2\N(CC)c3ccccc3C2(C)C)SC1=S`, the Potency is reported as 1.58 µM (active).
`COc1ccc(Cl)cc1NC(=O)CN(C)CC(=O)Nc1ccccc1N1CCOCC1` was tested, and the Potency was 1.58 µM (active).
For `COc1ccc2oc(-c3ccccc3[N+](=O)[O-])cc(=O)c2c1`, the Potency was 5.59 µM (active).
`O=C(O)CSc1cc(NS(=O)(=O)c2cccc([N+](=O)[O-])c2)c2ccccc2c1O` was tested, and the max response was -17.9%.
In the case of `CCOc1ccc(NC(=O)/C(C#N)=C/c2ccc(N3CCCC3)c(C)c2)cc1`, the Potency is reported as 2.06 µM (active).
`O=C(Nc1nc2c(F)cccc2s1)c1ccc([N+](=O)[O-])o1` showed a max response of -8.08%.
In the case of `COc1cc(/C=C(/C#N)c2nc3ccccc3[nH]2)ccc1OC(=O)c1ccco1`, the max response is reported as 51.6%.
For `Cc1cn2c(N)c(C=C3C=C(Cl)C(=O)C(Cl)=C3)c(=O)nc2s1`, the max response was 34.2%.
`CC(=O)c1ccc2cccc3c2c1N=CN3C` was tested, and the Potency was 12.5 µM (active).
In the case of `O=Cc1s/c(=N\S(=O)(=O)c2ccccc2)n(CCCCl)c1Cl`, the Potency is reported as 8.2 µM (active).
`CC(C)OC(=O)c1cc(C(=O)c2cc(F)ccc2O)coc1=N` was tested, and the Potency was 20.6 µM (active).
For `CC(C)n1cnc2c(NCc3ccccc3)cc(N[C@H](C)CO)cc21`, the Potency was 15.8 µM (active).
`Cc1ccc(F)c(S(=O)(=O)NC(=O)C2(C)CCN2C(=O)Cc2ccc(Cl)cc2Cl)c1` (centres undefined) showed a max response of 13%.
`COc1cc(-c2cnc3c(NC(C)=O)cc(-c4ccccc4CN(C)C)cn23)cc(OC)c1OC` was tested, and the Potency was 14 µM (active).
`CSc1cccc(NC(=O)c2cc3c(COC(C)=O)cnc(C)c3oc2=O)c1` was tested, and the max response was 2.84%.
`Cc1ccc2nccc(/C=C/c3ccc(N(C)C)cc3)c2c1` was tested, and the Potency was 11.6 µM (active).
With `CCSc1nccc(-c2nn(-c3ccc(C)cc3)ccc2=O)n1` the Potency was 3.53 µM (active).
`CCCCN1C(=O)/C(=C/C=C2\Oc3ccccc3N2CC)SC1=S` gave a max response of 51.7%.
For `COc1ccccc1-c1nnc2sc(-c3cc4ccccc4o3)nn12`, the Potency was 1.98 µM (active).
In the case of `COc1cc(/C=N/Nc2ccc(Cl)nn2)cc(OC)c1O`, the max response is reported as -0.979%.
In the case of `CC[n+]1c(C=C2C=C(C)OC(C)=C2)sc2ccccc21`, the Potency is reported as 4.11 µM (active).
With `COc1cc(N2CCCC2)c(OC)cc1/C=C(/C#N)c1ccc(F)cc1` the Potency was 8.2 µM (active).
`c1ccc(-c2cccc(-c3ccccn3)n2)nc1` gave a max response of -27.5%.
`Cc1cc(-c2ccccc2)c2c3c(c(-c4ccccc4)n2n1)c(=O)n(C)c(=O)n3C` gave a max response of 9.15%.
Compound `CCOC(=O)c1sc(NC(=S)NC(=O)c2ccco2)nc1C` has a max response of -15.3%.
With `O=C(N/N=C/c1cccs1)c1n[nH]c2c1CCC2` the Potency was 4.44 µM (active).
`COc1ccc(-c2c(C#N)c(N)nc(Sc3ccc(Cl)cc3)c2C#N)cc1` gave a max response of -11.5%.
With `COc1cccc2sc(Nc3nc(-c4cc5ccccc5oc4=O)cs3)nc12` the Potency was 3.96 µM (active).
`CC(=O)c1cccc(-c2ccnc3c2CC(C(=O)Nc2ccc(Cl)cc2)O3)c1` (centres undefined) was tested, and the Potency was 12.5 µM (active).
For `Cn1c(N)c(-c2ccccc2)c2ccc([N+](=O)[O-])cc2c1=O`, the Potency was 5.59 µM (active).
`COc1ccc(/C=C/c2ccnc3ccccc23)c(OC)c1` was tested, and the Potency was 16.4 µM (active).
Compound `COCCCNC(=S)N/N=C/c1ccc(OC)cc1` has a max response of -8.47%.
`COc1ccc2o/c(=N/NC(=O)c3cccs3)c(C(N)=O)cc2c1` was tested, and the Potency was 12.5 µM (active).
For `CC(=O)Oc1cccc(N2C(=O)c3cccc4c([N+](=O)[O-])ccc(c34)C2=O)c1`, the Potency was 15.8 µM (active).
`O=C(OCC12CC3CC(CC(C3)C1)C2)c1ccc(NCc2cc(O)ccc2O)cc1` gave a max response of 39.2%.
`Cc1ccc2nc3c(cc(S(=O)(=O)c4ccccc4)c(=N)n3Cc3ccco3)c(=O)n2c1` was tested, and the max response was 17.8%.
`CN(C)c1ccc(/C=C/c2ccncc2)cc1` was tested, and the Potency was 2.59 µM (active).
With `O=[N+]([O-])c1ccc(/C=C/C2=NN(c3ccccc3)C(c3ccco3)C2)o1` (centres undefined) the Potency was 2.31 µM (active).
In the case of `O=C1c2cccc3c(N4CCCCC4)ccc(c23)C(=O)N1c1cccc(O)c1`, the Potency is reported as 2.59 µM (active).
For `COc1ccc(S(=O)(=O)N2N=C(C)Oc3ccccc3C2=O)cc1`, the Potency was 7.9 µM (active).
In the case of `COc1ccc(Nc2nc3cc(C)ccc3cc2C#N)cc1`, the Potency is reported as 18.4 µM (active).
`CCOC(=O)c1c(-c2ccc(C)cc2)csc1NC(=O)/C(C#N)=C/c1ccc(O)c(OC)c1` was tested, and the max response was 57.5%.
In the case of `COc1ccc2nc(SCC(=O)N3CC(=O)Nc4ccccc43)c(C#N)cc2c1`, the Potency is reported as 18.4 µM (active).
For `CCOC(=O)N1CCN(C(=O)c2[nH]c(C(F)(F)F)nc2-c2ccccc2)CC1`, the Potency was 15.8 µM (active).
Compound `O=C(Nc1nc(-c2ccccn2)cs1)C1CCCC1` has a max response of -16.3%.
With `COc1cc(/C=C2/CCC/C(=C\c3cc(O)c(OC)c(Cl)c3)C2=O)cc(Cl)c1O` the Potency was 14.6 µM (active).
In the case of `COc1cc(/C=C2/SC(=S)N(Cc3ccccc3)C2=O)cc(Cl)c1O`, the Potency is reported as 2.23 µM (active).
`O=[N+]([O-])c1ccc(Oc2cccc3cccnc23)c([N+](=O)[O-])c1` was tested, and the Potency was 12.5 µM (active).
For `CCCn1c(C2CCCN2c2nc(-c3cccc(Br)c3)cs2)nc2ccccc21` (centres undefined), the max response was -7.22%.
`COc1ccc2c(c1)c(C(=O)N/N=C/c1ccc(Cl)cc1)c(C)n2C` was tested, and the Potency was 12.5 µM (active).
`CN(C)c1ccc(C=C2SC(=S)N(Cc3ccco3)C2=O)cc1` was tested, and the Potency was 3.53 µM (active).
`O=C(COC(=O)c1ccc(NS(=O)(=O)c2cccs2)cc1O)NCc1ccccc1` was tested, and the Potency was 4.44 µM (active).
In the case of `CCCCOc1nc2ccccc2nc1NS(=O)(=O)c1ccc(F)cc1`, the max response is reported as -6.51%.
For `COc1cc(/C=C2\SC(=S)N(NC(=O)c3ccccc3OC)C2=O)ccc1O`, the max response was -17.8%.
In the case of `COc1ccc(C(=O)c2ccc(OC)c(OC)c2OC)cc1`, the Potency is reported as 2.23 µM (active).
